From PubChem BioAssay (EPA / NIEHS) come the findings set out here.

For assay [1], the target named is Myc proto-oncogene protein (Homo sapiens) (UniProt P01106). In words: ATG_Myc_CIS: Attagene CIS-FACTORIAL HepG2 Assay for human Myelocytomatosis (Myc) Proto-Oncogene Transcription Factor (AID 2282990). The following applies: HepG2, Attagene cis-reporter transcription factor activity; actives raise or lower the signal. The procedure, abridged: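 Fluorescence intensity of reporter-specific cDNA fragments, separated by capillary electrophoresis, gives the signal. Transfected HepG2 cells carrying cis-promoter reporter constructs are incubated with compound for 24 h; DMSO serves as baseline.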
Chain of Myc proto-oncogene protein (Homo sapiens) (P01106 whole entry, looked up, the tested form may be a part): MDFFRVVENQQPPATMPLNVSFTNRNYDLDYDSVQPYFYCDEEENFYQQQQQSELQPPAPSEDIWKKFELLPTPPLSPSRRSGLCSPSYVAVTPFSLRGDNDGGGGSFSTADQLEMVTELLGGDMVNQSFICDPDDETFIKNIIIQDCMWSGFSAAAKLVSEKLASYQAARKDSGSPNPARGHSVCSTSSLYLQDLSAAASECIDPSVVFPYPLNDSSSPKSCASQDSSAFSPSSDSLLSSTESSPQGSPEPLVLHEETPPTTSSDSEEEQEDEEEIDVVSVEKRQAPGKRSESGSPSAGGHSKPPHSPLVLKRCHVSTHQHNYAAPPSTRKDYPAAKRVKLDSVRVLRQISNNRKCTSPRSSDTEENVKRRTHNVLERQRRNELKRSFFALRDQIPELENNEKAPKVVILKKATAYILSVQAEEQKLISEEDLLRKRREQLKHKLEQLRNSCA

Assay [2] in a line: ATG_NF_kB_CIS: Attagene CIS-FACTORIAL HepG2 Assay for human Nuclear Factor Kappa B (NF-kB) (AID 2282991). The following applies: HepG2 Attagene cis-factorial NF-kB reporter mRNA; actives raise or lower the signal. The procedure, abridged:
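HepG2 cells transiently transfected with multiplexed cis-element reporter units measuring endogenous transcription factor activity; reporter mRNA read 24 h after dosing by RT-PCR, fluorescent labelling, HpaI digestion and capillary electrophoresis. Bidirectional fit against DMSO baseline.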

Assay [3] in a line: ATG_NRF2_ARE_CIS: Attagene CIS-FACTORIAL HepG2 Assay for human Nuclear Factor Erythroid 2 Related Factor 2 (NFR2) response to Antioxidant Response Elements (ARE) (AID 2282992).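 For AC50: reporter mRNA level measured by RT-PCR and capillary electrophoresis fluorescence.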 The following applies: HepG2 Attagene ARE/NRF2 reporter, transcription factor activity; actives raise or lower the signal. The procedure, abridged: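 Endogenous transcription factor activity in human liver HepG2 cells is tracked via a cis-element-driven reporter within a multiplexed set. mRNA induction is read by RT-PCR and capillary electrophoresis after 24 h, with DMSO as baseline.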

Assay [4] can be described thus: ATG_Oct_MLP_CIS: Attagene CIS-FACTORIAL HepG2 Assay for human Octamer-Binding Transcription Factor (Oct) (AID 2282993). The following applies: HepG2 Attagene cis-factorial Oct reporter, mRNA; actives raise or lower the signal. In outline: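 Using HepG2 cells bearing transfected cis-reporter constructs, mRNA induction was read after 24 h by fluorescent RT-PCR and capillary electrophoresis, with DMSO defining baseline for gain- or loss-of-signal fits.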

The target in assay [5] is Cellular tumor antigen p53 (Homo sapiens) (UniProt P04637). The experiment in a line: ATG_p53_CIS: Attagene CIS-FACTORIAL HepG2 Assay for human p53 Transcription Factor (AID 2282994). The following applies: HepG2 p53 cis-element reporter, Attagene mRNA; actives raise or lower the signal. In outline: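 Steps: transfect HepG2 with multiplexed cis reporter constructs; dose chemicals 24 h; extract RNA, reverse-transcribe, PCR-amplify reporter sequences; FAM-label, HpaI-digest, resolve fragments by CE. Activity fitted both directions relative to DMSO.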
Chain of Cellular tumor antigen p53 (Homo sapiens) (P04637 whole entry, looked up, the tested form may be a part): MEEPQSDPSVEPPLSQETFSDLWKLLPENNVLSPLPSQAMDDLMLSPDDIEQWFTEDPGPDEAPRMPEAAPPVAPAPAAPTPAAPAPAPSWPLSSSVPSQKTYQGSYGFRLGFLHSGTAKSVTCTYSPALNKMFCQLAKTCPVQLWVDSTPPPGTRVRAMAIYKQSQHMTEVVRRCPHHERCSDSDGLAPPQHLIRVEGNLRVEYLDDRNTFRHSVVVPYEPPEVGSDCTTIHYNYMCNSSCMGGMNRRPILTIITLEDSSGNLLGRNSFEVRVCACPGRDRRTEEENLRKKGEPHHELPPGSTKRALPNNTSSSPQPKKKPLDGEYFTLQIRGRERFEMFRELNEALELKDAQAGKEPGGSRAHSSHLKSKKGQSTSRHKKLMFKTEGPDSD

Assay [6] can be described thus: BSK_3C_TissueFactor: BioMAP Diversity Plus: 3C Assay for Tissue Factor Biomarker Activity (AID 2282997). The following applies: BioMAP 3C HUVEC, tissue factor biomarker readout; actives raise or lower the signal. The procedure, abridged:
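In this endothelial system, HUVEC are treated for 24 h and Tissue Factor is assessed by ELISA, normalised to DMSO.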

Assay [7] can be described thus: BSK_3C_uPAR: BioMAP Diversity Plus: 3C Assay for Urokinase-type plasminogen activator receptor (uPAR) Biomarker Activity (AID 2282998). The following applies: BioMAP 3C HUVEC, uPAR biomarker ELISA; actives raise or lower the signal. In outline: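 In this endothelial cell-based assay, human umbilical vein primary cells were treated with chemicals and harvested at 24 h. uPAR was quantified using ELISA, with gains or losses fitted relative to DMSO controls.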
(An ELISA detects its analyte on a solid surface through an enzyme-linked reagent.)

A short description of assay [8]: BSK_3C_VCAM1: BioMAP Diversity Plus: 3C Assay for Vascular cell adhesion molecule 1 (VCAM1) Biomarker Activity (AID 2282999). The following applies: BioMAP 3C HUVEC, VCAM1 ELISA, cytokine-stimulated; actives raise or lower the signal. The procedure, abridged: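 HUVEC primary cells, 24 h compound exposure; VCAM-1 by ELISA; gain/loss of signal fitted bidirectionally vs DMSO baseline.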

The nature of assay [9]: BSK_4H_Eotaxin3: BioMAP Diversity Plus: 4H Assay for Eotaxin 3 Biomarker Activity (AID 2283000).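 For outcome: CCL26 protein level quantified by ELISA in parallel with SRB cytotoxicity check.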 The following applies: primary human endothelial cells (HUVEC); actives raise or lower the signal. In outline: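 ELISA quantitation of CCL26 (Eotaxin-3) protein from chemically dosed human vascular endothelial cells at 24 h; increases and decreases both scored relative to DMSO-treated baseline.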

Read-out in assay [10]: Intercellular Adhesion Molecule 1 (ICAM1), ICAM1 (gene 3383)
The experiment in a line: BSK_3C_ICAM1: BioMAP Diversity Plus: 3C Assay for Intercellular Adhesion Molecule 1 (ICAM1) Biomarker Activity (AID 2283003). The following applies: primary human endothelial cells (HUVEC); actives raise or lower the signal. The procedure, abridged:
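ELISA read-out of ICAM-1; HUVEC (primary human), 3C system, 24 h post-dosing; bidirectional fit vs DMSO baseline.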

The nature of assay [11]: BSK_3C_Proliferation: Cell Proliferation Assessment in the BioMAP Diversity Plus: 3C Assay (AID 2283006).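 Note: potency may reflect either rise or fall in cell number versus DMSO.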 The following applies: primary human endothelial cells (HUVEC). The procedure, abridged:
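HUVEC, sub-confluent; 48 h chemical exposure; 10% TCA fix, 0.1% SRB stain, A560 total protein. Gain or loss of signal fitted both directions vs DMSO control.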

Assay [12] addresses Peroxisome proliferator-activated receptor gamma (Homo sapiens) (UniProt P37231). The experiment in a line: ATG_PPARg_TRANS: Attagene TRANS-FACTORIAL HepG2 Assay for human Peroxisome Proliferator-activated Receptor-gamma (PPARg) (AID 2283007; active = hit-call score of the fitted dose curve at least 0.9, where 1 is the maximum). In outline: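 HepG2 cells transiently transfected with multiplexed GAL4-UAS reporter units and exogenous chimeric NR-Gal4 proteins; reporter mRNA quantified after 24 h compound exposure by RT-PCR, fluorescent labelling, HpaI digestion and capillary electrophoresis; gain-of-signal fitted versus DMSO baseline.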

Assay [13] has as its target Nuclear receptor subfamily 1 group I member 2 (Homo sapiens) (UniProt O75469). The experiment in a line: ATG_PXR_TRANS: Attagene TRANS-FACTORIAL HepG2 Assay for human Pregnane X Receptor (PXR) (AID 2283008; active = hit-call score of the fitted dose curve at least 0.9, where 1 is the maximum). The procedure, abridged:
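HepG2 transfected (FuGene 6) with GAL4-UAS reporter units + PXR-Gal4 chimera; dosed 24 h. Total RNA → oligo(dT) RT → PCR → 6-FAM primer extension → HpaI cut → CE. Gain-of-signal vs DMSO.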

Assay [14] has as its target human Peroxisome Proliferator-activated Receptor alpha (PPARa), PPARA (gene 5465) (UniProt Q07869). The experiment in a line: ATG_PPARa_TRANS: Attagene TRANS-FACTORIAL HepG2 Assay for human Peroxisome Proliferator-activated Receptor alpha (PPARa) (AID 2283001; active = hit-call score of the fitted dose curve at least 0.9, where 1 is the maximum;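 for AC50: potency for gain of reporter signal over DMSO so agonist or activator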). The procedure, abridged: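 Transient HepG2 transfection, GAL4-UAS reporters, NR-Gal4 chimeras; 24 h compound exposure. Readout: reporter transcripts by RT-PCR, 6-FAM primer extension, HpaI digest, capillary electrophoresis. Positive direction vs DMSO baseline.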

Assay [15] deals with human Peroxisome Proliferator-activated Receptor delta (PPARd), PPARD (gene 5467) (UniProt Q03181). The experiment in a line: ATG_PPARd_TRANS: Attagene TRANS-FACTORIAL HepG2 Assay for human Peroxisome Proliferator-activated Receptor delta (PPARd) (AID 2283002; active = hit-call score of the fitted dose curve at least 0.9, where 1 is the maximum). In outline: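 Fluorescence from capillary electrophoresis of labelled RT-PCR reporter fragments gives the signal; DMSO sets baseline. Cells: HepG2 transiently carrying GAL4-UAS reporter units plus chimeric nuclear receptor-Gal4 proteins, exposed to chemicals for 24 h.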
Chain of human Peroxisome Proliferator-activated Receptor delta (PPARd), PPARD (gene 5467) (Q03181 whole entry, looked up, the tested form may be a part): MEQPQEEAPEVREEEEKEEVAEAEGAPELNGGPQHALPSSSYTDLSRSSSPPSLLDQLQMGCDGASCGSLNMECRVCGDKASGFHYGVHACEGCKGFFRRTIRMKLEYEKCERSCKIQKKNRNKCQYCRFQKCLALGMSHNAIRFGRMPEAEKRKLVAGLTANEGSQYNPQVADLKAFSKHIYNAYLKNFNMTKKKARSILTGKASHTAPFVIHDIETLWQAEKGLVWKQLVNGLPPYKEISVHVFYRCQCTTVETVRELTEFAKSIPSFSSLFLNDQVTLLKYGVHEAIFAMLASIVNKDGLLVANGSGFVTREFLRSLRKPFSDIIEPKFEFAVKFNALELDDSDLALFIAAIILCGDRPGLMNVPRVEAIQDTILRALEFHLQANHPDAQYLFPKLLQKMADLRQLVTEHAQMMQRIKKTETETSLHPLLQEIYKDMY

For assay [16], the target named is human Retinoic Acid Receptor beta (RARb), RARB (gene 5915) (UniProt P10826). The experiment in a line: ATG_RARb_TRANS: Attagene TRANS-FACTORIAL HepG2 Assay for human Retinoic Acid Receptor beta (AID 2283004; active = hit-call score of the fitted dose curve at least 0.9, where 1 is the maximum). The procedure, abridged: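 Fluorescent capillary-electrophoresis detection of GAL4-UAS reporter mRNA defines the endpoint, with induction over DMSO-treated wells scored as activity. Transiently transfected human hepatoma HepG2 cells expressing exogenous NR–Gal4 proteins are exposed to test chemicals for 24 h.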
Chain of human Retinoic Acid Receptor beta (RARb), RARB (gene 5915) (P10826 whole entry, looked up, the tested form may be a part): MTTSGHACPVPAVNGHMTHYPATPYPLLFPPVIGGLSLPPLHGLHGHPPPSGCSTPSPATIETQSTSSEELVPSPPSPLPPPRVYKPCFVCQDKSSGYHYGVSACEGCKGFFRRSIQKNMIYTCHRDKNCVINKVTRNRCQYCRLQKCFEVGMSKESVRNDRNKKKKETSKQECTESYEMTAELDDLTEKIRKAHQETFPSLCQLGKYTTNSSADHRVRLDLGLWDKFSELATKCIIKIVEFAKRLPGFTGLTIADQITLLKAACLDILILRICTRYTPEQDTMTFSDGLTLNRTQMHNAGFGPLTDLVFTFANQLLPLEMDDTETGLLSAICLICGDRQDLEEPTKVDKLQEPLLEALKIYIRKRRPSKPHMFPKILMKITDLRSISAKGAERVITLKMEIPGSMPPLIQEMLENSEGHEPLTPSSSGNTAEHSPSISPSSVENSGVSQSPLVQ

Assay [17] has as its target Retinoic acid receptor alpha (Homo sapiens) (UniProt P10276). In words: ATG_RARa_TRANS: Attagene TRANS-FACTORIAL HepG2 Assay for human Retinoic Acid Receptor alpha (RARa) (AID 2283005; active = hit-call score of the fitted dose curve at least 0.9, where 1 is the maximum;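 for AC50: potency for increased reporter signal meaning RARa activation over DMSO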). The procedure, abridged:
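HepG2 transiently transfected with multiplex GAL4-UAS reporter units including a human RARa–GAL4 chimera; 24 h compound exposure. Reporter mRNA quantified by RT-PCR, 6-FAM labeling and capillary electrophoresis; gain of signal versus DMSO.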

Assay [18] concerns the target human Retinoic Acid Receptor gamma (RARg), RARG (gene 5916) (UniProt P13631). In words: ATG_RARg_TRANS: Attagene TRANS-FACTORIAL HepG2 Assay for human Retinoic Acid Receptor gamma (RARg) (AID 2283009; active = hit-call score of the fitted dose curve at least 0.9, where 1 is the maximum;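 for AC50: AC50 is for reporter induction above DMSO meaning RARg activation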). The procedure, abridged:
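Readout: reporter transcript levels via RT-PCR, 6-FAM primer-extension labelling, HpaI digestion and capillary electrophoresis. Cells: HepG2 carrying transfected RARg-GAL4 chimera plus UAS reporter set. Dosing 24 h; DMSO negative control.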

Assay [19] has as its target human RAR-related Orphan Receptor beta (RORb), RORB (gene 6096) (UniProt Q92753). The experiment in a line: ATG_RORb_TRANS: Attagene TRANS-FACTORIAL HepG2 Assay for human RAR-related Orphan Receptor beta (RORb) (AID 2283010; active = hit-call score of the fitted dose curve at least 0.9, where 1 is the maximum). The procedure, abridged:
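HepG2, transient MRTU transfection (GAL4-UAS reporters, exogenous NR-Gal4 chimeras); 24 h compound exposure; total RNA → RT-PCR → 6-FAM primer extension → HpaI digest → CE fluorescence. Positive direction vs DMSO baseline.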

The target of assay [20] is human RAR-related Orphan Receptor gamma (RORg), RORC (gene 6097) (UniProt P51449). In words: ATG_RORg_TRANS: Attagene TRANS-FACTORIAL HepG2 Assay for human RAR-related Orphan Receptor gamma (RORg) (AID 2283011; active = hit-call score of the fitted dose curve at least 0.9, where 1 is the maximum). In outline:
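Chimeric RORg-Gal4 transactivation in transfected HepG2; 24 h exposure; RT-PCR/capillary electrophoresis readout of reporter mRNA, DMSO baseline.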

Structures are written as SMILES. Inconclusive results are not listed. The source made the active and inactive calls. Rule for the calls, unless noted: active = hit-call score of the fitted dose curve at least 0.9, where 1 is the maximum; inactive = score below 0.9.

Chain of Peroxisome proliferator-activated receptor gamma (Homo sapiens) (P37231 whole entry, looked up, the tested form may be a part): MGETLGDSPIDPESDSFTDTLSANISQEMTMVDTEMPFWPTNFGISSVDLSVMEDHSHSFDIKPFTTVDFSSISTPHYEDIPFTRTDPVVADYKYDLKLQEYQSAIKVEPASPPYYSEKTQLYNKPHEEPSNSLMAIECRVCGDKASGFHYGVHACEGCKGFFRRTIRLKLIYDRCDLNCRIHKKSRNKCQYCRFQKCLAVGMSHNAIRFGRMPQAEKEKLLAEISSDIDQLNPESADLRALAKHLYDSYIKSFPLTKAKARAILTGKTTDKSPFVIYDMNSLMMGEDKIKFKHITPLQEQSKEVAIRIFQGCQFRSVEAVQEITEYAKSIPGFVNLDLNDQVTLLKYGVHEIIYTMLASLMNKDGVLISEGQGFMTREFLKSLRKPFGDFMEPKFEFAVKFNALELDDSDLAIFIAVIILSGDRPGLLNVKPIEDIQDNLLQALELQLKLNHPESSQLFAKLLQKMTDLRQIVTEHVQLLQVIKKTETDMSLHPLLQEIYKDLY
Chain of human RAR-related Orphan Receptor beta (RORb), RORB (gene 6096) (Q92753 whole entry, looked up, the tested form may be a part): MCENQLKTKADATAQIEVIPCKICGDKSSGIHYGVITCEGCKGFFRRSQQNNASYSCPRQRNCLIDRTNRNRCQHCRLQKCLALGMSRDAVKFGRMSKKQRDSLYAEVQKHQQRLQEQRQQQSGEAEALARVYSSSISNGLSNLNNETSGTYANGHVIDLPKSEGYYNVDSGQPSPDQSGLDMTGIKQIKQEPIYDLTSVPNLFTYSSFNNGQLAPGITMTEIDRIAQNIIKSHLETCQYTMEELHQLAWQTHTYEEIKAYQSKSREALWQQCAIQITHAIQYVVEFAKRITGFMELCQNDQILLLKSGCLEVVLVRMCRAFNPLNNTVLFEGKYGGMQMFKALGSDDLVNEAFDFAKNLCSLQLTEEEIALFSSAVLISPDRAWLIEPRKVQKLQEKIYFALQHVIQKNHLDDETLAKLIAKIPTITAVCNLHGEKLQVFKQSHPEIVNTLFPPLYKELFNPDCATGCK
Chain of human Retinoic Acid Receptor gamma (RARg), RARG (gene 5916) (P13631 whole entry, looked up, the tested form may be a part): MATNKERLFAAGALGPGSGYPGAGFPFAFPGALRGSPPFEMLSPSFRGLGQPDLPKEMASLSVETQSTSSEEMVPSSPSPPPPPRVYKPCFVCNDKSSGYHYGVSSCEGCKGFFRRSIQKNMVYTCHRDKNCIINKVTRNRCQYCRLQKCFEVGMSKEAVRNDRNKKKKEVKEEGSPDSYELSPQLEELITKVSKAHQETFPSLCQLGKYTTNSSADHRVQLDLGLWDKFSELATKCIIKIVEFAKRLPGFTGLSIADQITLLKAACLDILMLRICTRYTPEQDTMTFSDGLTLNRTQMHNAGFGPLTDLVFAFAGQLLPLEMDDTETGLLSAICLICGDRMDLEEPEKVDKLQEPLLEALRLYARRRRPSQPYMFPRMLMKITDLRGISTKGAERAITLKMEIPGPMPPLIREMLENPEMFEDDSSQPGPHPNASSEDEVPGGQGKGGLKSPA
Chain of human Peroxisome Proliferator-activated Receptor alpha (PPARa), PPARA (gene 5465) (Q07869 whole entry, looked up, the tested form may be a part): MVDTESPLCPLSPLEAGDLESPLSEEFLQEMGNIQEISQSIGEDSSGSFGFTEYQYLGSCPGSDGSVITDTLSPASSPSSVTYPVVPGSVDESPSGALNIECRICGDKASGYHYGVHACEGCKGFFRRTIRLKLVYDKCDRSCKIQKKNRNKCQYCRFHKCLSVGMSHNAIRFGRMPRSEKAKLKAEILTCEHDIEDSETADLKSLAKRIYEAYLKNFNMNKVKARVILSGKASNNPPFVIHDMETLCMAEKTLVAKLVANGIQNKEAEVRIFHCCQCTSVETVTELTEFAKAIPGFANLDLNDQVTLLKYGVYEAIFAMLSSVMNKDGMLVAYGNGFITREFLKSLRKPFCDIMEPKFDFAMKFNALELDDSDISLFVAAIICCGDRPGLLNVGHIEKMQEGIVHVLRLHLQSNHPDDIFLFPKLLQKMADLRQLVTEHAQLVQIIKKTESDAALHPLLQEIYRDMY
Chain of Nuclear receptor subfamily 1 group I member 2 (Homo sapiens) (O75469 whole entry, looked up, the tested form may be a part): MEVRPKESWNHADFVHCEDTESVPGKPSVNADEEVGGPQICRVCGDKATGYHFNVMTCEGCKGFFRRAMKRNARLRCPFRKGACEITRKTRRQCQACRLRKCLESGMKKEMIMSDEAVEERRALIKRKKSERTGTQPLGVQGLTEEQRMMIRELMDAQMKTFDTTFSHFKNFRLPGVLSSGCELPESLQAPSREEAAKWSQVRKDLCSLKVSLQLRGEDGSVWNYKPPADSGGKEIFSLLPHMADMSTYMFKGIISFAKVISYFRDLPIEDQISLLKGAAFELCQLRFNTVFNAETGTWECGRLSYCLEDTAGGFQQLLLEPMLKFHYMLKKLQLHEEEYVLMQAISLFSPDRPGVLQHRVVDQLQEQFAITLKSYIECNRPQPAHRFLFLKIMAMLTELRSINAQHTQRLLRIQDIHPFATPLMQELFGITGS
Chain of Retinoic acid receptor alpha (Homo sapiens) (P10276 whole entry, looked up, the tested form may be a part): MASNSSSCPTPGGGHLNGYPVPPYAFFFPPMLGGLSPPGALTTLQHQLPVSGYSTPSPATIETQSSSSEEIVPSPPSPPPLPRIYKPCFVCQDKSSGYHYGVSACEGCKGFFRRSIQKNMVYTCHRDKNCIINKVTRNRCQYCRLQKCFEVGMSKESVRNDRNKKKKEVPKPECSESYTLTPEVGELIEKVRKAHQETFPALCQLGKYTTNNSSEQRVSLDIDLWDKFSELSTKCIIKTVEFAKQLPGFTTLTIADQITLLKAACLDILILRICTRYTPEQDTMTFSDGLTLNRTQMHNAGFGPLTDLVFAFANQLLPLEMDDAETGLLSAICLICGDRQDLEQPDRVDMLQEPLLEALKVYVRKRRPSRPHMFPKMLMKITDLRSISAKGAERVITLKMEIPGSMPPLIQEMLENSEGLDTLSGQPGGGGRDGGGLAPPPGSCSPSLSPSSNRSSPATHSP

For orientation: AC50 means the concentration at which the activity in the assay is half-maximal. Regarding `C=C(C)C(=O)OCC(CC)(COC(=O)C(=C)C)COC(=O)C(=C)C`, the compound was called inactive in [1], in [2], in assay [4], in [5], in assay [6] and in assay [7]. Further, the outcome in assay [8], in [9], in assay [10] and in [13] was inactive. For the same compound, the AC50 in assay [3] was 51.4 µM (active); in assay [11], 13.9 µM (active); in [12], 98.5 µM (active).

Regarding `CCc1cc(Cc2cc(CC)cc(C(C)(C)C)c2O)c(O)c(C(C)(C)C)c1`, the call in assay [1], in assay [5], in [15] and in [16] was inactive. Also, the AC50 in assay [2] was 17.4 µM (active); in assay [3], 7.08 µM (active); in assay [4], 16.3 µM (active); in [14] it was 51.9 µM (active); in [17], 8.99 µM (active); in assay [12], 7.31 µM (active). In addition, the concentration at half-maximal activity (AC50) in [13] is 0.028 µM (active); in assay [18] it was 9.1 µM (active).

For the compound `CC1(C)C2=CCCC(C)(C)[C@]23CC[C@H]1C3`, the result in assay [1], in assay [2], in assay [4], in assay [5], in [6] and in assay [8] was inactive. Besides, the compound was called inactive in assay [15], in assay [10], in assay [16], in assay [18] and in assay [19]. In addition, the AC50 in [3] is 100 µM (active); in assay [7], 36.4 µM (active); in assay [9], 27.3 µM (active); in assay [11], 31.7 µM (active); in assay [13], 1.31 µM (active).

`CN(C)C(=S)SC(=S)N(C)C`: the call in assay [1], in assay [2], in assay [4], in assay [5], in assay [6] and in [14] was inactive. The result in assay [15], in assay [10], in assay [13] and in assay [19] was inactive. Besides, the AC50 in assay [3] was 22.9 µM (active); in [7], 31.8 µM (active); in assay [8], 19.9 µM (active); in assay [9] it was 31.4 µM (active); in [11], 19.9 µM (active); in assay [12] it was 20.9 µM (active).

As for `CCc1ccc(O)cc1`, the result in assay [1], in assay [2], in [3], in assay [4], in assay [5] and in assay [14] was inactive. Besides, the outcome in [15], in assay [16], in assay [12] and in assay [19] was inactive.

Take `Cc1ncc[nH]1`: the outcome in [1], in assay [2], in assay [3], in [4], in assay [5] and in assay [14] was inactive. Besides, the outcome in [15] and in assay [12] was inactive.

`O=C1c2ccccc2C(=O)c2c(O)ccc(O)c21`: the compound was classed as inactive in [1], in assay [4], in [5], in assay [8], in assay [10] and in [16]. The call in [17] and in [18] was inactive. Also, the AC50 was 2.27 µM (active) in assay [2]; 4.07 µM (active) in assay [3]; 1.21 µM (active) in assay [6]; 3.02 µM (active) in [7]; 4.31 µM (active) in [9]; 2.95 µM (active) in assay [11]. Moreover, in assay [13], the AC50 was 8.69 µM (active).

For `NCc1ccco1`, the compound was called inactive in [1], in assay [2], in assay [3], in assay [4], in [5] and in [14]. For the same compound, the outcome in [15], in assay [18], in assay [19] and in assay [20] was inactive.

Take `O=C(O)CCCCCCCCC(=O)O`: the outcome in assay [1], in assay [2], in assay [3], in assay [4] and in [5] was inactive.
